Reference: PubChem BioAssay AID1347423 (Functional Genomics Laboratory (NCATS/FGL), 2020)
Screen size: about 52,000 sequences; about 210 (0.4%) were called active. Shown is part of a subset that was picked to be rich in actives. A number with no mark means an inactive call.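 The calls were made as follows: active = gene whose silencing raises cell survival under the drug, median off-target-corrected z-score across its silencing RNAs 2 or more; inactive = the rest.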

assay: Resistance to Poly (ADP-Ribose) Polymerase inhibitor: Gene Identification via Genome-wide siRNA Screen; conditions: mouse BRCA2 R2336H ES cells, olaparib, CellTiter-Glo viability; active compounds read high
Method in brief: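 Mouse BRCA2 R2336H ES cells were reverse-transfected with siRNA (20 nM final), treated at 48 h with 500 nM olaparib, and read by CellTiter-Glo after 72 h. Scores: MAD-based z per siRNA, median per gene, seed off-target correction.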

Sequence | z-score
GGAAAAGACGGGAGAUUUGTT against Mbldc1 | 0.0178
GCUUUACUUCUUCCUCAUUTT against Olfr924 | -0.698
GGGAGUUUAUUCAAAAGUGTT against Nrbp | 0.522
GGGUCCCUAAGCAUGUUCCTT against Slfn10 | 1.48
GGCACACGGUUUUCAUUAATT against Pcdhb5 | -0.354
GCCUCAUUGAAAGGAUCCATT against GnT-IX | -0.888
GGGUUUUUUUUUUCCUUCCTT against Hsd17b1 | 1.88 (active)
GGAGAUGACGUGAAAACAATT against Srf | 1.93
GGAAAUUUCUUAGCACGAATT against Ppp4r1 | 0.667
GCUCUCACACCCUUAUGUATT against Sdfr1 | -1.45
GGAGCCGAGUACAACAUCATT against Galgt1 | 0.763
GGUAGUGUUAACUAUAUGGTT against Hmgb3 | 1.85 (active)
GGCUCAACUGUGUUAAACATT against Tnfrsf4 | 0.801
GGAAGUUCAACACCUCCAGTT against BC023296 | -0.673
GCUCUACUGCUUCCUUGUUTT against Olfr973 | -2.32
GGCGAUCUAUCACACUGUGTT against Chst7 | 1.39
GGGUAUCUUCUGGAAAACATT against Angptl4 | 0.203
GCCAUUAAUAAUCAGUACUTT against Sh2bpsm1 | 0.686
GGGUUUAAUCAUGAUAGAATT against E130014J05Rik | 3.95 (active)
GGCAGAGAAAAGGACCUUUTT against 2400002F11Rik | -1.69
GGAAAUACCCUGAUAGCCATT against 9430077C05Rik | -1.23
GGAAAGGACCACCUAAGUUTT against Pde6g | -2.22 (active)
CGUGGGAUUUAAUGAUCAATT against Nid2 | 0.787
CCCUUGGAGGAAGCUAACUTT against Pde2a | 1.27 (active)
GGGUUAUACCAAGUCCAUUTT against Mapk1 | 3.33 (active)
GGUGAUACGUAUUUUUUAGTT against 2700050F09Rik | 1.03 (active)

Sequence | z-score
GUUGAGGACUUCUUGCUGGTT against Cmar | -1.03
GGAACUGCUUACGAAAUACTT against Lama4 | -0.374
GGACAAAGAAGACUCCCGATT against Dpf2 | 0.386
GGUCAUUUCAAGUGCUAAGTT against D7Ertd680e | 1.01
CCACGUGUUUGCAUUCAAATT against Gdd1 | 0.222
GGGACUUUUUUUGAAUCCUTT against Ndrg3 | 0.835
GGCAUCUUCAAAUGACAUATT against Cic | 2.45 (active)
GGAAAUGCUUCUGAGCUAGTT against 5830417C01Rik | 0.677
GGUUUGAAAUCAGCAUGAUTT against A530065I17Rik | -0.647
CCAUGAUGAUAAUCUGAAUTT against B930090D16Rik | 0.709
GCUACUAUAUGCGUUUCUUTT against Fads2 | 1.88
GCGCAAGUACCUCAAGAGUTT against Grem2 | 0.717
GACCGAGUUCAAAGCGAACTT against Atp5e | -2.59
GGGAGCUCCAUUUAAAUUATT against A230103N10Rik | 0.137
GGCCAGGAGAAGAAGAUACTT against E130014J05Rik | 4.51 (active)
GCUCAGACAUGUUCUUACCTT against BC037527 | 0.547
CGCUGAAAUAAAGACCAGATT against 2400010G15Rik | 1.99 (active)
CCUAUCUUUACCACAUAGATT against 9030624J02Rik | -0.939
CGAUUUCAGCUUAAAGCACTT against Lmo3 | 1.44
GCAAAACCUACUGCGUGGATT against 2410195B05Rik | 0.682
GGAGAACUGUCAGAACGAGTT against Gpx2 | -2.7
GGUGUGACACCUAAGAUGATT against AW212607 | 1.39
GAGUCCCUUGGCAGCUCAUTT against Klra8 | -0.753
GGUUGGCCAUAUAAAGAGATT against Smarca3 | 0.771 (active)
GGAUCGCUCAUGGAUAUUUTT against Fus | -0.22 (active)
CCGAAAUAAGGCUAGCUCATT against Rfxdc1 | 1.33

Sequence | z-score
GGACCUGUUUGAAGAAAAGTT against Gnai2 | -0.66
GGAAUUUGAUUCUCUGCCUTT against 6820429M01 | 0.0636
GGUUCUGAAGAUGGAGGUUTT against Ttbk1 | -1.25
GCAAGAUUCAGAGUGCAGCTT against 4932441K18 | -0.922
GGCUUUUUCCUCUACCCACTT against Trhde | 0.762
GGAGAAGGAGGUGAUAAUGTT against Sart1 | 0.088
CCUAUAUGCGCUAUUUGAATT against 4732465J09Rik | 0.557
GCCGGUUUCAGUUAAAGAGTT against Pccb | 2.26
GCUAAAAGGUAAGUACUUCTT against AB041803 | 0.00857
GGCUGCCUCGAAAUUACAATT against Lamb3 | -1.79
CCUCCACUUACUUUGGGUGTT against Cic | 1.48 (active)
GCCAUUCCGGCAGUAUUACTT against Pdcd7 | 0.524
GGUAGAGGUUAAGACGAUCTT against C330023D02Rik | -0.997
GGUUGAAUAUUGAAUGGAATT against 9130422G05Rik | 0.44
GGGACAGUCUUCAGUGACATT against 0610037L13Rik | -2.25
GCAAAGCUGAUGGACUCAATT against 2410018M08Rik | -0.965
GCCCUAGAUCAGGAGAUCATT against Rps17 | -2.58
GGACAAGGAUAGUAGUAAGTT against Adprt1 | 3.83 (active)
GGAAUGUAUCCAGGACUUCTT against Brd4 | -1.95
GCAAGCAGAUCUGAUAUCATT against 2700050F09Rik | 4.76 (active)
GGUGUCUGUCAUGACCAUGTT against Tie1 | 2.02
GGAAGUCCGUUUUUAAGAATT against 4732429I09Rik | -0.792
GGAAGACCUGAUUGGAAAATT against Trpm1 | 0.553
GGUCCUCUAAAGAAUAAAGTT against Ela3b | 0.513 (active)
CCACUUUUUUAGAUCCCUGTT against AA960436 | -0.149
CCAAAACAACCACAAGUAGTT against A930006D11 | -2.39

Sequence | z-score
GGAUAAACUUCCAUCUUUCTT against Car14 | 1.27
CGAAAGAAGGUGAGGGCUCTT against Ppp1r9a | -0.95
GGACUUCAUCAAAGUCUUATT against Cyp11a1 | -1.45
CCAUCUUGGGUUCUGGUCATT against BC057627 | -0.312 (active)
CGAUUUGGCCUUGAUGGGUTT against Wtip | -0.561
GCUAUUAUUGCAAUGUCAGTT against Trim38 | -0.00296
GGUUAAUGGGAAACUCUGCTT against Pias3 | 2.89 (active)
GGCUUUGAUUGAACAUGAGTT against Lypla2 | 0.783
GGACAUUCGUGGUUCCAUCTT against 4833412N02Rik | 0.546
GGAAAAGGAGGUGGUACUGTT against Agc1 | 0.55
GCUUAACCGUUUUUUCAAATT against Tgif | 0.555
GGAGAGGAAUGGUGUGUUATT against 4931428D14Rik | -0.16
GGAAACUUCUGCACUUGGGTT against 4930474M22Rik | 1.02
GGACGGACAUUUAUGACCCTT against Cpsf3 | -0.072
GGAUCCAAGCAUUAUAGUGTT against LOC229512 | -0.425
CCUUGAAAUACUGAGUGACTT against AU067695 | 1.17
GGACCUAUUUCUCUGCUCCTT against E330026B02Rik | -0.251
GCUACGAGAGGUCAUUUCCTT against Chrnb1 | 2.48 (active)
CCCGGAACUUAACUCUGUATT against LOC381438 | -0.264
GGAAGAUUUUUCAAAGGAUTT against Itgb6 | 2.51 (active)
GGUGAUAUUAUACAUUCACTT against Rnd1 | 0.43
CCUCCGUUUGAUGACUCAATT against Tcte3 | 0.671
GGACCAGCACCAUUUCCUATT against Tce4 | -0.603
GCUGUUGGUUUCUACUCACTT against Adam21 | 1.43 (active)
GGUCAAUUCCCAUACCCUGTT against Trfr2 | 0.815
